Experiments:
Experiment in all cases: PBM binding z-score (relative to random genomic background probes); higher = stronger binding; sequences stand for … in GC…GCGATTGACAGCGTAGAATGAAGG
[1] = tested on: FXR:RXRa (NR concentration 270 nM, RXRa partner concentration 90 nM)
Procedure, shortened: (§1)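 Antibodies against each partner of ligand-free nuclear receptor dimers (one per run) detected binding on custom Agilent 4×180K protein-binding microarrays after 1 h incubation. The double-stranded probes had 34-nt variable regions carrying direct-repeat seeds, single-nucleotide variants, half-site ablations and random human genomic background sequences. Binding z-scores, from regression-normalized fluorescence, use the random background probes as reference.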

[2] = tested on: LXRa:RXRa (NR concentration 270 nM, RXRa partner concentration 90 nM)
Procedure, shortened: as §1

[3] = tested on: LXRa homodimer (NR concentration 270 nM)
Procedure, shortened: as §1

[4] = tested on: LXRb:RXRa (NR concentration 270 nM, RXRa partner concentration 90 nM)
Procedure, shortened: as §1

[5] = tested on: LXRb homodimer (NR concentration 270 nM)
Procedure, shortened: as §1

[6] = tested on: PPARa:RXRa (NR concentration 270 nM, RXRa partner concentration 90 nM)
Procedure, shortened: as §1

[7] = tested on: PPARg:RXRa (NR concentration 180 nM, RXRa partner concentration 90 nM)
Procedure, shortened: as §1

[8] = tested on: PPARg:RXRa 270nM:90nM, anti-RXR (NR concentration 270 nM, RXRa partner concentration 90 nM)
Procedure, shortened: as §1

[9] = tested on: PPARg:RXRa 30nM:10nM, anti-RXR (NR concentration 30 nM, RXRa partner concentration 10 nM)
Procedure, shortened: as §1

[10] = tested on: PPARg:RXRa 90nM:30nM, anti-RXR (NR concentration 90 nM, RXRa partner concentration 30 nM)
Procedure, shortened: as §1

[11] = tested on: PPARg:RXRa DBDmut IVT, anti-RXR (DBD mutation: RXRa K156A/R161A, NR concentration 270 nM, RXRa partner concentration 90 nM)
Procedure, shortened: as §1

[12] = tested on: PPARg:RXRa IVT, anti-PPARg (NR concentration 270 nM, RXRa partner concentration 90 nM)
Procedure, shortened: as §1

[13] = tested on: PPARg DBDmut:RXRa IVT, anti-PPARg (DBD mutation: PPARg1 K132A/R137A, NR concentration 270 nM, RXRa partner concentration 90 nM)
Procedure, shortened: as §1

[14] = tested on: PPARg DBDmut IVT, anti-PPARg (DBD mutation: PPARg1 K132A/R137A, NR concentration 270 nM)
Procedure, shortened: as §1

[15] = tested on: PPARg homodimer (NR concentration 180 nM)
Procedure, shortened: as §1

[16] = tested on: PXR:RXRa (NR concentration 270 nM, RXRa partner concentration 90 nM)
Procedure, shortened: as §1

[17] = tested on: PXR homodimer (NR concentration 270 nM)
Procedure, shortened: as §1

[18] = tested on: RARa:RXR (NR concentration 270 nM, RXRa partner concentration 90 nM)
Procedure, shortened: as §1

[19] = tested on: RARa homodimer (NR concentration 270 nM)
Procedure, shortened: as §1

[20] = tested on: RARb:RXRa (NR concentration 270 nM, RXRa partner concentration 90 nM)
Procedure, shortened: as §1

| Sequence | PBM binding z-score [1] | PBM binding z-score [2] | PBM binding z-score [3] | PBM binding z-score [4] | PBM binding z-score [5] | PBM binding z-score [6] | PBM binding z-score [7] | PBM binding z-score [8] | PBM binding z-score [9] | PBM binding z-score [10] | PBM binding z-score [11] | PBM binding z-score [12] | PBM binding z-score [13] | PBM binding z-score [14] | PBM binding z-score [15] | PBM binding z-score [16] | PBM binding z-score [17] | PBM binding z-score [18] | PBM binding z-score [19] | PBM binding z-score [20] |
| --- | --- | --- | --- | --- | --- | --- | --- | --- | --- | --- | --- | --- | --- | --- | --- | --- | --- | --- | --- | --- |
| CCTACTGAGCCAAAAAGGTCATTGATGCCGATAA | 3.37 | 4.28 | 3.65 | 4.29 | 1.17 | 4.37 | 1.31 | 2.81 | 0.896 | 1.99 | 0.522 | 1.14 | -0.507 | 0.266 | 3.04 | 4.49 | 2.44 | 4.93 | 2.61 | 3.86 |
| ATCGAAAGGTCGAACGTGAGTATACCCACCCGAA | 4.36 | 3.99 | 0.856 | 3.32 | 1.01 | 4.39 | 2.81 | 2.76 | 1.14 | 2.12 | 0.292 | 1.49 | 1.19 | 0.459 | 1.65 | 2.61 | 0.229 | 2.83 | 0.171 | 3.75 |
| CCTACTGGACCATTCAGAGGTCATTGATCATATG | 3.05 | 4.64 | 6.93 | 3.96 | 1.41 | 3.7 | 0.988 | 2.16 | 0.466 | 1.38 | 2.24 | 1.98 | 0.483 | 0.13 | 3.36 | 4.92 | 3.43 | 4.69 | 1.66 | 2.8 |
| TCTATTAGTTGAAGGCCAACCGACGAGTCCGTTT | 0.871 | 1.16 | 0.259 | 0.921 | 0.342 | 1.28 | 0.257 | 2.32 | 4.11 | 2.96 | 2.37 | 0.522 | 0.431 | 0.553 | 1.36 | 0.903 | 1.4 | 0.79 | 1.21 | 1.02 |
| TCATATACGTAAATGCTAGGTGAAAGTCCGATCT | 0.742 | 0.449 | 0.327 | 0.861 | 0.278 | 0.771 | 0.633 | 2.14 | 3.51 | 2.66 | 2.16 | 0.926 | 0.89 | 1.72 | 0.664 | 0.565 | 0.25 | 0.743 | 0.987 | 0.357 |
| ATCGAAAGGTCGTGAGTTGAGTATACAGAAAGGC | 4.98 | 3.53 | 0.0498 | 2.99 | 0.743 | 4.84 | 3.55 | 3.9 | 1.82 | 2.85 | -0.00462 | 1.66 | 1.4 | 1.03 | 1.91 | 3.2 | 0.152 | 3.9 | 0.363 | 3.82 |
| CGTCCAAGGTTATAGGAGGTCAGTGAAGACAGAT | 3.51 | 7.81 | 5.37 | 6.47 | 0.402 | 3.39 | 1.35 | 1.77 | 0.207 | 0.943 | 1.11 | 2.3 | 0.293 | 0.256 | 3.21 | 5.24 | 1.46 | 3.66 | 0.744 | 3.48 |
| TCTGCTAGGTAAACGATGGTCAGCTAATCTGCTA | -0.588 | -0.334 | -0.988 | -0.606 | -1.07 | -0.0928 | -0.293 | 0.636 | 1.68 | 1.22 | 1.06 | 0.192 | -0.37 | -0.397 | -1.72 | -0.369 | -0.821 | -0.233 | -1.63 | -0.0745 |
| CGTCAAAGTTCAACTAAGGTAAGGTAAAGCACGC | 7.07 | 6.11 | 4.02 | 3.87 | 1.73 | 5.14 | 5.27 | 5.34 | 2.26 | 4.31 | 0.313 | 2.23 | 0.694 | 0.769 | 2.56 | 5.25 | 3.24 | 4.42 | 1.63 | 5.2 |
| CCTCGGAGCACAGAAGGTCAGAGCTGTCCGCTTT | 1.68 | 2.17 | 0.231 | 1.21 | -0.905 | 1.97 | -0.336 | 0.536 | -1.06 | -0.433 | 0.355 | -0.108 | -1.25 | -1.67 | 1.34 | 1.87 | 0.017 | 2.1 | -0.245 | 2.62 |
| CCAGACAGCTGAAAGGTAACTCAGTCTGGTACGC | -0.259 | -0.27 | -0.368 | -0.00199 | -0.748 | 0.193 | 0.377 | -0.223 | -0.581 | -0.401 | -0.0276 | -0.495 | -0.361 | -0.671 | -0.141 | -0.177 | -0.344 | 0.0105 | -0.368 | 0.0484 |
| TCTATTAGTTGAACGGCAACCGACGAGTCCGTTT | 0.294 | 0.618 | 0.311 | 0.621 | 0.735 | 0.859 | 0.133 | 1.87 | 3.63 | 2.83 | 2.15 | 0.0618 | 0.259 | 0.73 | 0.735 | 0.661 | 0.768 | 0.372 | 0.868 | 0.424 |
| CAAGCTAGGTCACCGGAAGGTCAAAGTCCGCATG | 6.4 | 6.14 | 4.88 | 5.32 | 0.898 | 5.38 | 5.86 | 5.76 | 2.96 | 4.67 | 4.7 | 5.3 | 0.445 | 0.749 | 9.68 | 6.22 | 2.44 | 7.91 | 3.45 | 5.53 |

From the supplement of paper PMC6555819
